Test results from PubChem BioAssay (NCATS).
Results filed as inconclusive are left out. Where a call stands in place of a potency, no number is given. Unmarked numbers belong to inactive results. Calls of active or inactive are those of the source. The call rests on the fitted dose curve; in most records, active means well fitted inhibition curve with a large enough effect; inconclusive means small, poorly fitted or top-dose-only effect; inactive means no such curve, though single readings can be large or run the other way.

Experiments:
[1] = tested on: Zika virus NS2B-NS3 protease (unlinked complex); experiment: Primary screen GU Rhodamine qHTS for Zika virus inhibitors: Unlinked NS2B-NS3 protease assay (AID 1347159); further: nearly all actives have a fitted effect of over 60% in size; further: potency means the concentration at half of the fitted maximal effect
Summary of the method: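 Unlinked NS2B/NS3, 25 nM; Rhod110 peptide, 1.5 microM; compounds, up to 114 microM. Reaction run 15 min at RT in 10 mM Tris-HCl pH 8.0, 0.01% Tween 20; kinetic fluorescence change fitted with a 4-parameter Hill model.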

[2] = tested on: Zika virus NS2B-NS3 protease (linked construct); experiment: Primary screen NINDS Rhodamine qHTS for Zika virus inhibitors (AID 1347160); further: nearly all actives have a fitted effect of over 55% in size
Summary of the method: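 Single-chain NS2B-NS3 protease, 25 nM, pH 8.0; compounds preincubated 15 min. Activity: Rhodamine110 release from 1.5 microM substrate over 15 min, room temperature, data fitted to 4-parameter Hill.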

Row | SMILES | Potency [1] | Potency [2] | activity change, negative = inhibition [1] | outcome [2]
1 | C#CCNCc1cc2cc(OCc3ccccc3)ccc2[nH]1 | inactive | inactive | – | –
2 | CCOc1ccc(-n2c(C(C)N(Cc3cccnc3)C(=O)Cc3ccc(F)c(C(F)(F)F)c3)nc3ncccc3c2=O)cc1 (configuration not stated) | inactive | inactive | – | –
3 | O=C(Nc1ccccc1C(=O)NC1CCCCNC1=O)c1cc2ccccc2s1 (configuration not stated) | 31.6 µM (active) | inactive | – | –
4 | C[C@H](CN(C)C)Oc1nc(Nc2cc3cccc(Cl)c3cn2)cnc1C#N | inactive | inactive | – | –
5 | CCCC(CCC)C(=O)Nc1ccn([C@@H]2O[C@H](CO)[C@@H](O)C2(F)F)c(=O)n1 | inactive | inactive | – | –
6 | CCOC(=O)N1CCC(N2CCC[C@@H](NC(=O)c3ccccc3C)C2)CC1 | inactive | inactive | – | –
7 | Cc1nc(Nc2cnn(C3CCNCC3)c2)nc2c1N(C)C(=O)c1cc3ccccc3cc1N2C | inactive | inactive | – | –
8 | CN1CCN(C2=Nc3ccccc3Nc3ccc(OS(=O)(=O)C(F)(F)F)cc32)CC1 | inactive | inactive | – | –
9 | Cc1nc2ccc(CN(C)c3ccc(C(=O)NC(CCC(=O)O)C(=O)O)s3)cc2c(=O)[nH]1 (configuration not stated) | inactive | inactive | – | –
10 | Cc1nc(C(=O)N2CCC[C@H]2Cc2nnc(-c3ccccc3)o2)c(-c2ccccc2F)s1 | inactive | inactive | – | –
11 | C/C1=C\[C@@H](C)C[C@@H](C)[C@@H](Cc2cnco2)OC(=O)/C(C)=C/[C@@H](C)C[C@@H](C)[C@@H](Cc2cnco2)OC1=O | inactive | inactive | – | –
12 | COc1ccc(C#Cc2ccc(C(=O)N3CCC[C@@H](CO)C3)cc2)cc1 | inactive | inactive | – | –
13 | CC1OC(OC2C(O)COC(O[C@@H]3[C@@H](O)[C@@H](O)[C@H](OC4C(OC(=O)[C@]56CCC(C)(C)CC5C5=CCC7[C@@]8(C)C[C@H](O)[C@H](OC9OC(CO)C(O)C(O)C9O)[C@@](C)(CO)C8[C@H](O)C[C@@]7(C)[C@]5(C)CC6)OCC(O)C4O)O[C@H]3C)C2O)C(O)C(O)C1O (some centres not stated) | – | – | 8.24% [at 19.1 µM] | inactive [at 10.7 µM]
14 | CO[C@H]1C[C@@H]2CC[C@@H](C)[C@@](O)(O2)C(=O)C(=O)N2CCCC[C@H]2C(=O)O[C@H]([C@@H](C)C[C@@H]2CC[C@@H](O)[C@H](OC)C2)CC(=O)[C@H](C)/C=C(\C)[C@@H](O)[C@@H](OC)C(=O)[C@H](C)C[C@H](C)/C=C/C=C/C=C/1C | inactive | inactive | – | –
15 | CC(CCC1(O)OC2CC3C4CC=C5CC(O[C@@H]6O[C@H](CO)[C@@H](O[C@@H]7O[C@@H](C)[C@H](O)[C@@H](O)[C@H]7O)[C@H](O)[C@H]6O[C@@H]6O[C@@H](C)[C@H](O)[C@@H](O)[C@H]6O)CCC5(C)C4CCC3(C)C2C1C)CO[C@@H]1O[C@H](CO)[C@@H](O)[C@H](O)[C@H]1O (some centres not stated) | inactive | inactive | – | –
16 | O=C(O)CCc1nccc2c1[nH]c1ccccc12 | inactive | inactive | – | –

Row | SMILES | Potency [1] | Potency [2] | activity change, negative = inhibition [1] | outcome [2]
17 | CC1CCCC[C@H]2C(=O)C=C[C@H](O)[C@@H]2CC(=O)O1 (some centres not stated) | inactive | inactive | – | –
18 | CC(C)Oc1ccc(-c2cnc3c(-c4ccnc5ccccc45)cnn3c2)cc1 | inactive | inactive | – | –
19 | CNC(=O)c1ccc2c(c1)CCO[C@H]2CCN1CCN(c2ccc(OC)cc2)CC1 | inactive | inactive | – | –
20 | CCOC(=O)N1CCC(CN(Cc2ccc(Cl)cc2)Cc2ccc([N+](=O)[O-])s2)C1 (configuration not stated) | inactive | inactive | – | –
21 | Nc1nccc(-c2c(-c3ccc(F)cc3)ncn2C2CCCCC2)n1 | inactive | inactive | – | –
22 | CC(C)(O)C1Cc2c(ccc(C(=O)CCc3ccccc3)c2O)O1 (configuration not stated) | inactive | inactive | – | –
23 | COc1ccccc1N1CCN(CC(C(=O)NC(C)(C)C)c2ccccc2)CC1 (configuration not stated) | inactive | inactive | – | –
24 | CCNC(=O)Nc1ccc(-c2nc3c(c(N4CCOCC4C)n2)CCN(C2COC2)C3)cc1 (configuration not stated) | inactive | inactive | – | –
25 | C=CC1(C)CC(O)C(C(=C)C(=O)OC)C(O)C1C(=C)CO (configuration not stated) | inactive | inactive | – | –
26 | N#CC(CCCN1CCN(/N=C/c2cccnc2)CC1)(c1ccccc1)c1ccccc1 | inactive | inactive | – | –
27 | CN1CCN(C2=Nc3ccccc3Nc3ccc(Cl)cc32)CC1 | inactive | inactive | – | –
28 | NCC1CCN(c2nccc(-c3ccc4ccccc4c3)n2)CC1 | inactive | inactive | – | –
29 | CC(C)/C=C1\NC(=O)C(C(C)C)n2c1nc1ccccc1c2=O (configuration not stated) | inactive | inactive | – | –
30 | Cc1cc(C(C)Nc2ccccc2C(=O)O)c2nc(N3CCOCC3)cc(=O)n2c1 (configuration not stated) | inactive | inactive | – | –
31 | Cc1cc(C)cc(-c2cnc3cc(Cl)c(-c4cccc(O)c4)cc3c2OCCCN)c1 | inactive | inactive | – | –
